Assay results as given in paper PMC3795721, “Screening for Protein-DNA Interactions by Automatable DNA-Protein Interaction ELISA”.

What follows are sequences tested against AT4G31550 (Arabidopsis thaliana, UniProt Q9SV15 228-325) (assay: DPI-ELISA; DPI-ELISA, streptavidin 384-well plate, 1-2 pmol biotinylated dsDNA per well, crude native E. coli extract, anti-His detection; buffer as in Brand et al. [46],; high values mean tight binding). Conditions: tags: C-terminal His (pET-DEST42); label: 5' biotin on forward strand; dsDNA, one strand shown.
AT4G31550, sequence (Q9SV15 228-325): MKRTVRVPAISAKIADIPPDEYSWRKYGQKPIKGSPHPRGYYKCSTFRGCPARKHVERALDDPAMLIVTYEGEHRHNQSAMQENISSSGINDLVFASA

Sequence	binding signal
AAAAAACCGACCTGCACGTCGCTGCTAAAA	0.505 ± 0.106 absorbance
AAAAAAATATTTGAGCTAGGTTATCAAAAA	0.57 ± 0.113 absorbance
AAAAAACTCTTAAGGAAAGTTCCGACAAAA	0.645 ± 0.12 absorbance
AAAAAAGTATAACGTGTTGTTGACCGAAAA	3.455 ± 0.0212 absorbance
AAAAAAGAGTGGTTTATTAATGTATAAAAA	0.74 ± 0.184 absorbance
AAAAAATGGTCGATCCGCATGCAGTTAAAA	0.52 ± 0.099 absorbance
AAAAAATGGCTCGGGTTCCAAGGTTGAAAA	0.645 ± 0.0919 absorbance
AAAAAAAGTTCGCGGATTTCGGCCATAAAA	0.685 ± 0.148 absorbance
AAAAAAAGTGGCCGCTAGTCAACTCAAAAA	3.46 ± 0.389 absorbance
AAAAAATTTGTACTTTAAGTTTACATAAAA	0.56 ± 0.0849 absorbance
AAAAAAGTTGCCGACGATTGCGGGTTAAAA	0.735 ± 0.163 absorbance
AAAAAATCGGGCCCCGTTAGCACTCTAAAA	0.665 ± 0.12 absorbance
AAAAAATAAATCGCGGCTACTGCTTCAAAA	0.55 ± 0.141 absorbance
AAAAAAATTTTTAGTTTTAATTTTGGAAAA	0.615 ± 0.106 absorbance
AAAAAAGTGTTAGATTGTAGTTGATAAAA	0.675 ± 0.106 absorbance
AAAAAAGGTAATGCCGGTCCCAGTATAAAA	0.525 ± 0.0778 absorbance
AAAAAAACCCTGTGTCGGCCGATAAAAAA	0.58 ± 0.099 absorbance
AAAAAACCTCTTGTCTCTGCTCTCCCAAAA	0.575 ± 0.106 absorbance
AAAAAAGCTTCTCATGTTGTCTTAGGAAAA	0.695 ± 0.177 absorbance
AAAAAAGATTGACTCGTCTTACTCGAAAAA	3.08 ± 0.742 absorbance
AAAAAAGGTCCAGTCCACGTCATCAGAAAA	1.84 ± 0.431 absorbance
AAAAAAGTCGTCACGCACGTGAATACAAAA	1.15 ± 0.0141 absorbance
AAAAAATAGTGTGATTGGTATCCAGTAAAA	0.645 ± 0.0495 absorbance
AAAAAATAGCGACTTCGACTCTCAGTAAAA	0.76 ± 0.0707 absorbance
